# Giardia kill: Giardia lamblia killing; Giardia lamblia trophozoite viability; activity change, % at 7.66 µM, hits read low; hit rate 0.15% among 340,000; in the data active = activity change below about -80%; inconclusive = between about -30% and that limit;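 also: parasites exposed to compound for two days anaerobically before the ATP read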
#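 Anaerobic 48 hrs incubation at 37 deg C of 100 trophozoites/well with test compounds; ATPLite 1-Step luminescence, 15-30 min RT, reports cellular ATP as viability.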
# rTrxR1 inhibitor: blocks rat thioredoxin reductase 1. Potency, µM (series often up to 114 µM), hits mostly inhibitors. AID 588453. recombinant rTrxR1, NADPH fluorescence consumption, selenite substrate. hit rate 1% among 390,000. O89049; also: nearly all actives have a fitted effect of over 65% in size
# Target sequence (O89049 whole entry, looked up): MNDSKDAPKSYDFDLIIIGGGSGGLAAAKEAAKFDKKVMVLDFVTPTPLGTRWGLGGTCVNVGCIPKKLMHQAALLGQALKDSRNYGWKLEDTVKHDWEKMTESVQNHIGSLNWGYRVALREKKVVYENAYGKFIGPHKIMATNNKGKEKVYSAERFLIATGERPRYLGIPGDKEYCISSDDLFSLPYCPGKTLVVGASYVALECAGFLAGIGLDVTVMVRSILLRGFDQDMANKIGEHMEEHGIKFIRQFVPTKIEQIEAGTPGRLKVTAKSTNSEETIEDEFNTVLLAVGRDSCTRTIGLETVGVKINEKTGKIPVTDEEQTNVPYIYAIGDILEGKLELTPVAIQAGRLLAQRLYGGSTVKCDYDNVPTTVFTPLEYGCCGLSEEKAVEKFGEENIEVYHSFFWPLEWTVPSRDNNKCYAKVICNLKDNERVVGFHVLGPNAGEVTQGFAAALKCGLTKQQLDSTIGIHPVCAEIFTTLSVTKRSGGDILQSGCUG
#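 Rat TrxR1 (90 nM in the dispensed reagent) was pre-reduced with 400 uM NADPH for 5 min at room temperature, then incubated with compound for 15 min. After 400 uM selenite was added, NADPH fluorescence (Ex 340/Em 450 nm) was followed for 8 min.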
# IL2 activator: IL-2 activation; hit rate 0.065% among 360,000; activation, % (series mostly up to about 46 µM); IL-2 activation reporter assay, cell-based qHTS; stimulated with anti-CD3/CD4/CD28 beads; in transgenic mouse T cells; in the data active = activation above about 50%; inconclusive = mostly about 30% to 49%
#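 Using fluorescent plate cytometry, EGFP and DsRed are detected in transgenic mouse T cells stimulated 18 h at 37 degrees C with antibody-coated beads after 60 min compound pretreatment.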
# mIDH1 inhibitor: inhibitors of human mutant IDH1 R132H. IDH1-R132H enzyme, NADPH consumption, diaphorase/resazurin fluorescence. hit rate 0.093% among 390,000. Potency, µM (series often up to 76.6 µM), most hits filed as inhibitors. AID 602179; also: nearly all actives have a fitted effect of over 65% in size
#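 IDH1-R132H (0.5 ug/mL dispensed) in pH 7.5 Tris buffer was preincubated 30 min with compound, then given a substrate mix of 0.016 mM NADPH and 2 mM alpha-KG for 80 min at room temperature; remaining NADPH was read by diaphorase/resazurin fluorescence.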
# TrxR1 substrate: is turned over as a substrate by rat TrxR1; AID 588456; Potency, µM (doses to about 114 µM); purified TrxR1 substrate turnover, NADPH consumption readout; hit rate 0.01% among 390,000; also: nearly all actives have a fitted effect of over 50% in size
#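 Rat TrxR1, dispensed at 90 nM, was prereduced with 400 uM NADPH (final) for 5 min at ~22 deg C, then incubated with compound 15 min before 400 uM selenite. A first-read NADPH fluorescence drop versus no-compound background flagged substrates.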
# BRCA1 expr up: increases BRCA1 expression | MCF7-BRCA1-FFLuc reporter, luminescence, 48 h; response scale: scaled: vehicle 0%, 10 µM genistein 100% | Potency, µM (doses to about 46.1 µM), hits mostly activators | hit rate 1.1% among 380,000; also: nearly all actives have a fitted effect of over 80% in size
#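 First, MCF7-BRCA1-FFLuc cells (2000/well) attach for 2 h; next, compounds are pin-added and incubated 48 h at 37 °C; finally, luciferase reagent is added and luminescence read after 15 min.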
# Hits are given with their value; - = inactive; ? = inconclusive; . = not tested or not shown; ! = repeats disagree; [ ] = remark or other dose. Shown are actives, neighbours in structure and some others; about 2.2% of the full set was active somewhere. Unless noted, calls follow the shape of the dose curve; as a rule, active = well fitted curve in the direction sought with a large enough effect; inconclusive = small, poorly fitted or top-dose-only effect, or another doubt; inactive = no such curve, though single readings can be large; an effect the other way counts as inactive or inconclusive.
SMILES,Giardia kill,rTrxR1 inhibitor,IL2 activator,mIDH1 inhibitor,TrxR1 substrate,BRCA1 expr up
CN(C)c1ccc(-c2nc3ccc(Cl)cn3c2Nc2ccc3c(c2)OCCO3)cc1,.,-,.,-,-,10µM
CC1=CCC(COC(=O)Nc2ccccc2)CC1 (configuration not stated),-,-,-,-,-,3.5µM
Cc1nc(Nc2ccccc2)sc1C(=O)Nc1ccccc1,-,-,-,-,-,6.31µM
O=C(CCCC(=O)c1ccc(F)cc1)c1ccc(F)cc1,-,-,-,-,-,2.51µM
CCC(C)NC(=O)c1cnn(-c2ccc(Cl)cc2)c1C1CCN(C(=O)OC(C)(C)C)CC1 (configuration not stated),.,-,.,-,-,.
Cc1cccn2cc(CNc3ccccc3)nc12,-,-,-,-,-,14µM
O=[N+]([O-])c1cncn1CCN1CCOCC1,-91,-[11.4 µM],-,-,-[11.4 µM],-
Cc1ccc(C)c(CNC(=O)C2CCN(c3nc4ccccc4nc3C(F)(F)F)CC2)c1,.,-,.,-,-,-
Brc1ccc(-c2nnc(-c3cccnc3)o2)cc1,-,-,-,-,-,4.5µM
CC[C@@H](C)[C@H](NC(=O)OC(C)(C)C)c1nnc(S(=O)(=O)Cc2cc(C)ccc2C)o1,-,1.12µM,-,-,-,-
COc1cc2nc(N3CCCN(C)CC3)nc(NC3CCN(C)C3)c2cc1OC (configuration not stated),.,-,.,.,-,-
CC(C)[C@@H](CO)NC(=O)c1ccc2c3n(nc2c1)-c1ccc(Cl)cc1CO3,-,-,-,-,-,3.98µM
CCOC(=O)COc1ccccc1/C=C\[N+](=O)[O-],-,2.82µM,-,-,-,-
O=C1CC(NS(=O)(=O)c2ccc([N+](=O)[O-])cc2)CN1c1ccc(Cl)cc1 (configuration not stated),-,50µM,-,-,-,-
CCc1nnc(NS(=O)(=O)c2ccc(NC(=S)NC(=O)c3ccc(OC)cc3)cc2)s1,-,11µM,-,-,-,-
Clc1ccc(-c2nnc(-c3cccnc3)o2)cc1,-,-,-,-,-,7.9µM
C=C1C(=O)C=C2CN(C(=O)c3ccccc3)[C@@](Cc3ccc(F)cc3)(C(=O)OC)[C@@H]12,?,8.91µM,-,-,-,-
Cc1ccc(S(=O)(=O)CCC(=O)NCc2ccc(Cl)cc2)cc1,-,-,-,-,-,-
O=[N+]([O-])c1nn(-c2ccccc2)n(O)c1=NC1CCN(Cc2ccccc2)CC1,-85.4,-,-,-,-,-
Cc1ccc(/C=C/c2nc3ccccc3[nH]2)o1,?,22µM,-,-,-,?
CCOC(=O)CCCCC(=O)c1[nH]c(=O)[nH]c1CSc1nc2ccccc2[nH]1,-,3.16µM,-,-,-,-
O=C(NCc1cccc(CNC(=O)C(=O)NCC2CCCO2)c1)C(=O)NCC1CCCO1 (configuration not stated),-,-,-,-,-,-
COC(=O)c1cc(C)nc2c1C(=O)C(=O)C=C2N1CCOCC1,-,-,-,-,35µM,-
Cc1ccc(S(=O)(=O)CCC(=O)OCC(=O)NCCc2ccc(F)cc2)cc1,-,-,-,-,-,-
O=C(Nc1ccccc1)OCC1CCCN2CCCCC12 (configuration not stated),-,-,-,-,-,-
SMILES,Giardia kill,rTrxR1 inhibitor,IL2 activator,mIDH1 inhibitor,TrxR1 substrate,BRCA1 expr up
COc1ccc(C(C#N)N2CCC(c3ccccc3)=N2)cc1 (configuration not stated),-,16µM,-,-,-,-
CCOc1ccc(Nc2nc3ccccc3n2C)cc1,-,-,-,-,-,2.51µM
O=C(COc1ccc(Cl)cc1)Nc1ccc2nc(SCC(=O)N3CCCC3)sc2c1,.,-,.,-,-,.
O=C(NC(=S)Nc1cccnc1)c1ccccc1,-,-,-,-,-,-
Cc1ccc(-c2nnn(CC(=O)N(c3ccccc3F)C(C(=O)NC3CCCC3)c3ccco3)n2)o1 (configuration not stated),-,-,-,-,-,-
CCOc1ccc(S(=O)(=O)Nc2ccc(OC)c(Cl)c2)c2cccnc12,.,-,.,-,-,.
Cc1ccc(-c2ccccc2NC(=O)CS(=O)CC(=O)Nc2ccc(C)c(Cl)c2)o1 (configuration not stated),?,3.55µM,-,-,-,-
Cc1ccc2cc(CN(CC(C)C)S(=O)(=O)c3cccc4nonc34)c(=O)[nH]c2c1,-,-,65,-,-,-
O=C(O)CC1(CC(=O)Nc2ccc(C(F)(F)F)cc2)CCCC1,-,-,-,-,-,-
Fc1cccc2sc(N3CCOCC3)nc12,-,-,-,-,-,-
COc1ccc(C2C=C(c3ccc(C)cc3)Nc3ncnn32)cc1 (configuration not stated),-,-,-,-,-,?
COC(=O)C(NC(=O)CCc1nnc2ccc(N3CCCCC3)nn12)C(C)C (configuration not stated),-,-,-,-,-,11µM
COc1ccccc1C(=O)NCC(c1ccc(N(C)C)cc1)N1CCc2ccccc21 (configuration not stated),.,-,.,-,-,.
O=C(CSc1ccc(Cl)cc1)Nc1ccc(N2CCN(c3ccccc3)CC2)c(F)c1,-,-,-,-,-,-
CCc1ccc(C(=O)Nc2ccc3nc(C)ccc3c2)cc1,-,-,-,-,-,3.2µM
C#CCn1c(=O)n(-c2cccc(Cl)c2C)c(=O)c2c3c(sc21)CN(C(C)=O)CC3,.,-,.,-,-,-
CC(C)(C)C(=O)Nc1cc(-c2cccc(Br)c2)nn1-c1ccccc1,.,-,.,-,-,-
COc1ccc(C(=O)CCN2CCc3cc(OC)c(OC)cc3C2)cc1,-,0.89µM,-,-,-,-
O=C(Nc1ccc2oc(-c3ccncc3)nc2c1)c1ccc([N+](=O)[O-])o1,-80,-,-,-,-,-
COc1ccc(NC(=O)C(c2ccc(OC)cc2)N(C)C(=O)CC2NC(=O)NC2=O)cc1 (configuration not stated),-,-,-,-,-,-
CCOC(=O)c1cc(S(=O)(=O)N2CCN(c3cc(Cl)ccc3C)CC2)[nH]n1,.,-,.,-,-,.
O=C(c1ccc([N+](=O)[O-])o1)N1CCOCC1,?,-,-,-,-,-
CSc1ccc(NC(=O)CC(C)=O)cc1,-,?,-,-,-,-
Cc1ccc(C(=O)Nc2nnc(S(=O)(=O)N(C)Cc3ccco3)s2)cc1,.,-,.,-,-,.
Cc1ccc(NC(=O)/C=C/c2ccc(C)o2)c(C)c1,.,20µM,.,-,-,.
SMILES,Giardia kill,rTrxR1 inhibitor,IL2 activator,mIDH1 inhibitor,TrxR1 substrate,BRCA1 expr up
CCc1ccc(NC(=O)CN2CCN(Cc3ccccc3)S2(=O)=O)cc1,.,-,.,-,-,.
CCN1c2ccccc2N(C)C1(C)c1ccccc1 (configuration not stated),-,44.7µM,-,-,-,-
CCOC(=O)c1ccc(-c2nnc(-c3ccc(Cl)cc3Cl)o2)cc1,-,-,-,-,-,0.891µM
CCCC(=O)Nc1nnc(/C=C/c2ccc(OC)cc2)s1,-,-,-,-,-,5.62µM
Cc1cc(C)c(S(=O)(=O)N2CCC(N3CCN(Cc4ccc(F)cc4)C(=O)C3=O)CC2)c(C)c1,.,-,.,-,-,.
Cc1ccc(C(=O)N/N=C/c2ccc([N+](=O)[O-])s2)cc1,-93.1,-,-,-,-,-
